Compound activity as filed in PubChem.
Compounds with a hit are over-represented: about 4.1% of the library has one in this group of screens.
hgDAF-12 ag: hgDAF-12 agonism, primary luciferase screen | 370,000 tested, 1.8% active | HEK293 GAL4-hgDAF12 UAS-luciferase reporter, agonist luminescence; normalized to butyrate control | AID 687014 | activation, % at 6.8 µM;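 active means activation above a cutoff set at the mean of all screened compounds plus 3 SD, cut at about 10% in these data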;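 further: 0% = DMSO wells and 100% = sodium butyrate wells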
DAX1 inh-1: inhibitors of human orphan nuclear receptor DAX1 (NR0B1); inhibition, % at 6.75 µM; P51843; 340,000 tested, 0.99% active; AID 504766; HEK293 Gal4-DAX1 luciferase reporter, luminescence;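 active means inhibition above the mean over all tested compounds plus 3 SD, cut at about 4.2% in these data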;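 further: 0% = DAX1-transfected cells with DMSO and 100% = empty-vector control cells with DMSO; inhibition shows as a rise in luminescence from relieved DAX1 repression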
Target sequence (P51843 207-470 limits assumed): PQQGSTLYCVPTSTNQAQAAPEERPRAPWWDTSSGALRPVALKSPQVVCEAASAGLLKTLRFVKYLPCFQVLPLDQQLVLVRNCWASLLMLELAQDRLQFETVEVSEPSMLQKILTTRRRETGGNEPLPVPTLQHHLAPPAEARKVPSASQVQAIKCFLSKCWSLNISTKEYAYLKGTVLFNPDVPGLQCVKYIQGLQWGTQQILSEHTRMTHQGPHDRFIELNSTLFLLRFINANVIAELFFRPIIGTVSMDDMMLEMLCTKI
hcDAF12 agonist: activators of H. contortus DAF-12 nuclear receptor | HEK293 hcDAF-12 lit1-tk-luc reporter, luminescence; 0% DMSO, 100% Δ7-dafachronic acid | activation, % at 6.8 µM | 370,000 tested, 1.4% active;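 active means activation above the mean of all tested compounds plus 3 SD, cut at about 5.5% in these data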;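 further: 100% = response to 3 µM Δ7-dafachronic acid high control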
DAX1 inh-2: blocks DAX1 repression of SF-1 activated StAR promoter; HEK293T StAR-luciferase reporter, SF-1/DAX-1 repression relief; inhibition, % at 6.8 µM; 370,000 tested, 1.1% active; AID 652010;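 active means inhibition above the mean over all tested compounds plus 3 SD, cut at about 3.6% in these data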;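 further: 0% = DAX-1 cells with DMSO and 100% = cells lacking DAX-1 with DMSO; higher inhibition means more luminescence from relief of DAX-1 repression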
ssDAF-12 act: activators of S. stercoralis DAF-12 nuclear receptor; 370,000 tested, 1% active; AID 652126; HEK293 ssDAF-12/GRIP1 lit1-tk-luc reporter, luminescence; % of 3 µM dafachronic acid response; activation, % at 6.8 µM;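 active means activation above the mean over all tested compounds plus 3 SD, cut at about 0.9% in these data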;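 further: 0% = DMSO-only wells and 100% = 3 µM delta7-dafachronic acid wells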
Starred values were filed as active, the others as inactive; · = not tested or not shown.

SMILES	hgDAF-12 ag	DAX1 inh-1	hcDAF12 agonist	DAX1 inh-2	ssDAF-12 act
CC(=O)NC(=S)Nc1sc2c(c1C(N)=O)CCC(C)C2 (stereo unspecified)	10	5.0*	3	2	1
COC(=O)c1sc(NC(=O)c2ccc([N+](=O)[O-])o2)c(C#N)c1C	-2	4.7*	-1	-2	-2
CCCCNC(=O)C1CCCN1C(=O)Nc1cccc(C)c1 (stereo unspecified)	1	·	2	1	-1
C=CCn1c(/N=C/c2ccc3c(c2)OCO3)nc2ccccc21	0	0	0	0	1.2*
N/C(=N/O)C(c1ccccc1)c1ccccc1	3	-1	5.8*	1	0
O=[N+]([O-])c1ccc2cn(-c3ccccc3)nc2c1	13*	1	6.0*	3	1.1*
COc1cc(-c2nnc(-c3ccccc3)o2)cc(OC)c1OC	0	-1	-2	-1	-2
COC(=O)c1ccc2nc(-c3ccco3)c(Cc3ccsc3)n2c1	1	·	2	-1	-1
Cc1n[nH]c(C)c1S(=O)(=O)NCCc1cccc(F)c1	1	·	0	0	-1
C[C@H]1C2CC(OC(=O)Nc3cccc(F)c3)C(C2)[C@H]2CCCCN21 (stereo partly specified)	2	·	-1	-1	0
CCCCNC(=O)C1CCCN1C(=O)Nc1cc(C)cc(C)c1 (stereo unspecified)	-2	·	0	1	-1
CCOc1ccc(CCN2C(=O)C(=O)N([C@@H](CC(C)C)CN3CCC[C@H]3CN3C(=O)C(=O)NC[C@@H]3Cc3ccccc3)C[C@@H]2Cc2ccc(O)cc2)cc1	0	·	0	3.9*	-1
O=C(NC(=S)NNC(=O)[C@H]1C[C@@H]1c1ccccc1)c1cccc(F)c1	0	-1	1	1	1.4*
Nc1[nH]c(C(=O)c2ccccc2)c(-c2ccc(Cl)cc2)c1C(=O)c1c[nH]c2ccc(F)cc12	-1	·	2	0	-1
NC(=O)C1C(=O)c2ccccc2C1(C[N+](=O)[O-])c1ccccc1 (stereo unspecified)	-2	0	5.8*	1	0
CC1CCc2nc(NC(=O)c3ccco3)sc2C1 (stereo unspecified)	-5	-5	0	-1	-2
CCOc1ccccc1-c1n[nH]c(=S)o1	3	-2	6.4*	0	1.0*
C=C(C)Cn1c(SCC(=O)N/N=C/c2c(O)ccc3ccccc23)nc2ccccc2c1=O	0	1	6.0*	0	1
O=C(NC1CCCCC1)C(c1cccnc1)N(C(=O)c1ccc(Cl)nc1)C1CCCCC1 (stereo unspecified)	1	1	-1	-1	1.7*
COc1ccc(CNC(=O)C2CC(c3ccccc3[N+](=O)[O-])=NO2)cc1 (stereo unspecified)	2	2	1	0	-1
O=C(CSc1nnc(NC(=O)Cc2ccccc2)s1)NCC1CCCO1 (stereo unspecified)	0	1	4	0	-1
COc1cccc(/C=C2\CC3(OC(=O)c4ccco4)CCCN2C3)c1 (stereo unspecified)	-2	·	-2	-1	-1
Fc1cccc(C[n+]2csc3ccccc32)c1	5	0	0	-1	0
Cc1ccc(-n2nc3ccc(N)cc3n2)cc1C	4	2	5.8*	1	0
Cc1ccc(C(=O)NCC(=O)OCc2nc3sc(C)c(C)c3c(=O)[nH]2)cc1	3	·	-3	1	-1
SMILES	hgDAF-12 ag	DAX1 inh-1	hcDAF12 agonist	DAX1 inh-2	ssDAF-12 act
COC(=O)c1cc2c(c3c4cc(OC)ccc4n(S(=O)(=O)c4ccc(C)cc4)c13)C(=O)N(C)C2	2	·	4	-1	0
O=C(NN1C(=O)/C(=C/c2ccc(O)c(O)c2)SC1=S)c1ccccc1	-1	1	-1	0	1.2*
CC(c1nc2ccccc2[nH]1)N(C(=O)C1=NNC(=O)CC1)c1ccccc1 (stereo unspecified)	1	·	4	2	1.4*
O=C/C(=C\Nc1ccccn1)c1nc2ccccc2o1	3	1	5.8*	0	0
Cn1c(CN2CCN(C(=O)c3ccccc3)CC2)nc2cc([N+](=O)[O-])ccc21	-3	-2	0	1	0.9*
CC(=O)c1c(C)[nH]c(C(=O)Nc2nccs2)c1C	12*	0	1	0	-1
COC(=O)c1cc2c(c3c4cc(OC)ccc4n(S(=O)(=O)c4ccc(OC)cc4)c13)C(=O)N(Cc1ccco1)C2	-2	·	0	-2	-1
COc1ccc(C(=O)c2[nH]c(N)c(C(=O)c3c[nH]c4ccccc34)c2-c2ccc(OC)cc2)cc1	0	·	-1	0	0
COc1ccc(C=NNc2ccc([N+](=O)[O-])cn2)cc1	11*	2	2	3	0
